Assay results taken from the supplement of paper PMC13380429.

These compounds were tested on Vero E6 infected with SARS-CoV-2 (assay: morphology score (similarity to uninfected cells); higher = more like uninfected cells). Settings: 24 h.
With CCN1C[C@]2(COC(=O)c3ccccc3N3C(=O)C[C@H](C)C3=O)CC[C@H](OC)[C@@]34[C@@H]5C[C@H]6[C@H](OC)[C@@H]5[C@](O)(C[C@@H]6OC)[C@](O)([C@@H](OC)[C@H]23)[C@@H]14 [methyllycaconitine] (10 µM) the morphology score was 0.00671. In the case of C#C[C@]1(O)CC[C@H]2[C@@H]3CCC4=CC(=O)CC[C@@H]4[C@H]3CC[C@@]21CC [norgestrel] (10 µM), the morphology score is reported as 0.191. O=C(Nc1cc(Cl)cc(Cl)c1O)c1c(O)c(Cl)cc(Cl)c1Cl [oxyclozanide] (10 µM) gave a morphology score of 0.0306. For O=C(Cc1ccccc1)Nc1nc2ccc(Cl)cc2c2nc(-c3ccco3)nn12 (10 µM), the morphology score was -0.00361. CC(C)(C)NCC(O)c1ccccc1Cl (stereo not given) [tulobuterol] (10 µM) was tested, and the morphology score was -0.0152. With OC[C@H]1O[C@@H](Oc2cc3c(O)cc(O)cc3[o+]c2-c2ccc(O)c(O)c2)[C@H](O)[C@@H](O)[C@@H]1O [kuromanin] (10 µM) the morphology score was -0.129. CC(C)Oc1cccc(CC(=O)N2CCC[C@](CC[N+]34CCC(c5ccccc5)(CC3)CC4)(c3ccc(Cl)c(Cl)c3)C2)c1 (10 µM) showed a morphology score of 0.0196. With c1cc(CN2CCCNCCNCCCNCC2)ccc1CN1CCCNCCNCCCNCC1 [plerixafor] (10 µM) the morphology score was 0.0853. In the case of CO[C@H]1/C=C/O[C@@]2(C)Oc3c(C)c(O)c4c(O)c(cc(O)c4c3C2=O)NC(=O)/C(C)=C\C=C\[C@H](C)[C@H](O)[C@@H](C)[C@@H](O)[C@@H](C)[C@H](OC(C)=O)[C@@H]1C [rifamycin-sv] (10 µM), the morphology score is reported as 0.117. With COc1ccc2cc(-c3cc(-c4cc(Cl)cc(Cl)c4)nn3[C@@H](C)c3ccc(C(=O)NCCC(=O)O)cc3)ccc2c1 (10 µM) the morphology score was 0.164. For COc1ccc(-c2ccc(=N)n(CCCC(=O)O)n2)cc1 [gabazine] (10 µM), the morphology score was -0.176. For CCCC[C@H](NC(C)=O)C(=O)N[C@H]1CC(=O)NCCCC[C@@H](C(=O)O)NC(=O)[C@H](Cc2c[nH]c3ccccc23)NC(=O)[C@H](CCCNC(=N)N)NC(=O)[C@@H](Cc2ccccc2)NC(=O)[C@H](Cc2c[nH]cn2)NC1=O [bremelanotide] (10 µM), the morphology score was 0.067. In the case of CCN1C[C@]2(OC(=O)c3ccccc3NC(C)=O)CC[C@H](OC)[C@@]34[C@@H]2C[C@@H]([C@@H]13)[C@@]1(O)C[C@H](OC)[C@H]2C[C@@H]4[C@]1(O)[C@H]2OC [lappaconite] (10 µM), the morphology score is reported as 0.0794. In the case of CCCCOc1ccc(C(=O)Nc2ccc(F)cc2F)cc1 (10 µM), the morphology score is reported as 0.18. CC[C@H]1OC(=O)[C@H](C)[C@@H](O[C@H]2C[C@@](C)(OC)[C@@H](O)[C@H](C)O2)[C@H](C)[C@@H](O[C@@H]2O[C@H](C)C[C@H](N(C)C)[C@H]2O)[C@](C)(O)C[C@@H](C)C(=O)[C@H](C)[C@@H](O)[C@]1(C)O [erythromycin] (10 µM) showed a morphology score of -0.171. CS(=O)(=O)N1CCc2c(-c3cnc(N)nc3)nc(N3CCOCC3)nc21 (0.833333 µM) gave a morphology score of 0.0917. Compound O=C1NC(=O)c2c1c1c3ccccc3n3c1c1c2c2ccccc2n1C1CCC3O1 (10 µM) has a morphology score of -0.0614. O=c1[nH]c2ccccc2n1CCCN1CCC(n2c(=O)[nH]c3cc(Cl)ccc32)CC1 [domperidone] (10 µM) was tested, and the morphology score was 0.00154. For O=C(O)COc1ccc(OCCNC[C@H](O)COc2ccccc2)cc1 (10 µM), the morphology score was -0.002. In the case of CO[C@H]1[C@H](O)[C@@H](O)[C@@H](O)[C@H](O)[C@@H]1O [pinitol] (10 µM), the morphology score is reported as -0.0343. For COc1ccc(S(=O)(=O)N(C(C)=O)c2ccccc2/C=C/c2cc[n+]([O-])cc2)cc1 (10 µM), the morphology score was -0.108. In the case of CS(=O)(=O)Nc1c(O)ccc2c1CCC[C@H]2C1=NCCN1 (10 µM), the morphology score is reported as 0.0346. COc1ccc2[nH]c(I)c(CCNC(C)=O)c2c1 [2-iodomelatonin] (10 µM) was tested, and the morphology score was 0.0455. In the case of O=C1CS[C@@H](c2ccccc2Cl)c2cc(Cl)ccc2N1 (racemic) (10 µM), the morphology score is reported as 0.245. Work on CC(C)C[C@H](NC(=O)[C@@H](COC(C)(C)C)NC(=O)[C@H](Cc1ccc(O)cc1)NC(=O)[C@H](CO)NC(=O)[C@H](Cc1c[nH]c2ccccc12)NC(=O)[C@H](Cc1cnc[nH]1)NC(=O)[C@@H]1CCC(=O)N1)C(=O)N[C@@H](CCCNC(=N)N)C(=O)N1CCC[C@H]1C(=O)NNC(N)=O [goserelin-acetate] (10 µM) yielded a morphology score of 0.0827. OC[C@@H](O)[C@@H](O)[C@@H](O)CO [ribitol] (10 µM) was tested, and the morphology score was 0.073. In the case of CCC(C)(C)C(=O)O[C@H]1C[C@@H](C)C=C2C=C[C@H](C)[C@H](CC[C@@H]3C[C@@H](O)CC(=O)O3)[C@H]21 [simvastatin] (0.833333 µM), the morphology score is reported as -0.0774. Compound Cc1ccc(NC(=O)c2ccc(CN3CCN(C)CC3)cc2)cc1Nc1nc(-c2cccnc2)cs1 [masitinib] (10 µM) has a morphology score of 0.757. With O=c1ccn([C@@H]2O[C@H](COP(=O)(O)OP(=O)(O)OP(=O)(O)O)[C@@H](O)[C@H]2O)c(=O)[nH]1 (10 µM) the morphology score was 0.267. With CSc1nc2ccc3nc(NC(=O)C(c4ccccc4)c4ccccc4)sc3c2s1 (10 µM) the morphology score was 0.0833. In the case of NS(=O)(=O)OC[C@@H]1C[C@@H](n2ccc3c(N[C@H]4CCc5ccccc54)ncnc32)C[C@@H]1O [pevonedistat] (0.833333 µM), the morphology score is reported as -0.404. O=C(NO)c1ccc(O)c(O)c1 [didox] (10 µM) was tested, and the morphology score was 0.0981. For CCCCC/C=C\C/C=C\C/C=C\C/C=C\CCCC(=O)Nc1ccc(O)cc1 (10 µM), the morphology score was 0.0145. Compound NCCNc1ccc(NCCN)c2c1C(=O)c1ccncc1C2=O [pixantrone] (10 µM) has a morphology score of 0.328. With CCOc1ccccc1OCC1CNCCO1 (stereo not given) [viloxazine] (10 µM) the morphology score was 0.0033. Work on CC[C@@]1(O)C(=O)OCc2c1cc1n(c2=O)Cc2cc3c(CN(C)C)c(O)ccc3nc2-1 [topotecan] (10 µM) yielded a morphology score of 0.0619. CC(=O)Nc1ccc(OC[C@](C)(O)C(=O)Nc2ccc([N+](=O)[O-])c(C(F)(F)F)c2)cc1 [andarine] (10 µM) showed a morphology score of -0.0126. Compound OC[C@H]1O[C@@H](n2cnc3c(NC4CCCC4)nc(Cl)nc32)[C@H](O)[C@@H]1O [2-chloro-N6-cyclopentyladenosine] (10 µM) has a morphology score of 0.106. Compound Cc1cnc(NC(=O)Nc2cc(Br)c(C)cc2OC[C@@H]2CNCCO2)cn1 (0.833333 µM) has a morphology score of 0.0474. N[C@@H]1[C@H]2CN(c3nc4c(cc3F)c(=O)c(C(=O)O)cn4-c3ccc(F)cc3F)C[C@@H]12 [trovafloxacin] (10 µM) gave a morphology score of 0.276.
